Data reported in paper PMC7862700, “An all-to-all approach to the identification of sequence-specific readers for epigenetic DNA modifications on cytosine”.

How the values were obtained:
Experiment in all cases: DAPPL (digital affinity profiling via proximity ligation, sequencing); 10 mM Tris-HCl pH 7.5, 50 mM NaCl, 1 mM DTT, 4% glycerol, room temperature, 30 min; GST-TFs on glutathione beads, 16-mer random dsDNA library, 0.1% formaldehyde crosslink after washing; high values mean tight binding
FEV = target: T1, FEV (Homo sapiens, UniProt Q99581 1-238); details: protein: recombinant; tags: N-terminal GST; dsDNA, one strand shown
T1 sequence: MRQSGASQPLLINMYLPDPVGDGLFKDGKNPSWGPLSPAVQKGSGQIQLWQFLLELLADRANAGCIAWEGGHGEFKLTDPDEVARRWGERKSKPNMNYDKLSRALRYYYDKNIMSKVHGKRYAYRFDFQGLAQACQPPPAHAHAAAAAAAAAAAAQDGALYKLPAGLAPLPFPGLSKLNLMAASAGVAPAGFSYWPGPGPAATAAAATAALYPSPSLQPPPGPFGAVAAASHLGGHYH
Summary of the method: (§1)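 In yeast, human transcription factors were expressed with a GST fusion, then pulled down on glutathione beads and given DNA barcodes. Pooled with a tag-only sample, they were exposed to 200 nmole of a 16-mer random double-stranded DNA library (Tris/NaCl/DTT/glycerol buffer, room temperature, 30 min), washed, crosslinked with 0.1% formaldehyde, proximity-ligated using BsaI/T4 ligase for 1 h at 37 °C, PCR-amplified and read on an Illumina NextSeq500. Each hexamer's frequency of reads for a factor, divided by the matching frequency for the tag-only sample, gives the binding signal.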

ETV5 = ETV5 (Homo sapiens, UniProt P41161 1-510); details: protein: recombinant; tags: N-terminal GST; dsDNA, one strand shown
ETV5, sequence (P41161 whole entry): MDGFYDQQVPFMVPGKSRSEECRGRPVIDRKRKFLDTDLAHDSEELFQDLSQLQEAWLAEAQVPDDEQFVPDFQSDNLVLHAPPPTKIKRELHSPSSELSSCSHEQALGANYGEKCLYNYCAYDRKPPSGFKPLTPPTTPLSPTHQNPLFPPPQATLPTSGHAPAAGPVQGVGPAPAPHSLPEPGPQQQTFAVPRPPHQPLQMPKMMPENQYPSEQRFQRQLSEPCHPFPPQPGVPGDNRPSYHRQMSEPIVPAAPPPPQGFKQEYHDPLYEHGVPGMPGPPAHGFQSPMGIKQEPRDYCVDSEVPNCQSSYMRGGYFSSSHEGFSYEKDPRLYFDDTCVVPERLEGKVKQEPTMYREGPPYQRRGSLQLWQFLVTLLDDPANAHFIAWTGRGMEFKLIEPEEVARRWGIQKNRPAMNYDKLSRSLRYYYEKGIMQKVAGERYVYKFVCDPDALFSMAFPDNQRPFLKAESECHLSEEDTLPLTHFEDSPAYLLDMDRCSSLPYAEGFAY
Summary of the method: as §1

HSF1 = HSF1 (Homo sapiens, UniProt Q00613 1-529); details: protein: recombinant; tags: N-terminal GST; chain copies: 3; dsDNA, one strand shown
HSF1, sequence (Q00613 whole entry): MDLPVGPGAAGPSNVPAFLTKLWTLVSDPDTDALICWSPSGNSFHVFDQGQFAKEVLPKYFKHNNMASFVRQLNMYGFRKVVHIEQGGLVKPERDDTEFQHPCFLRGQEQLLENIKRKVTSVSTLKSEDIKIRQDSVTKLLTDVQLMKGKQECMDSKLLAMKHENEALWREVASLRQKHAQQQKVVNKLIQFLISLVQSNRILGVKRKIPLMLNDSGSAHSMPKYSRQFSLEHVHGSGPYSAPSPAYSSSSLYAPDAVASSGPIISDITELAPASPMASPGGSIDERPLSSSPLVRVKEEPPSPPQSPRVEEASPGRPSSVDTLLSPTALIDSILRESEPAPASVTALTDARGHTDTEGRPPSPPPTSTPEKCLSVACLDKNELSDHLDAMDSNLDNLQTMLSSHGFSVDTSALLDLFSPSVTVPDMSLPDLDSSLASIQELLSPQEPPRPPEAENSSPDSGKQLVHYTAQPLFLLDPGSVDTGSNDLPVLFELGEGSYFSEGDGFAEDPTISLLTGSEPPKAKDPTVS
Summary of the method: as §1

SPIC = target: T2, SPIC (Homo sapiens, UniProt Q8N5J4 1-248); details: protein: recombinant; tags: N-terminal GST; dsDNA, one strand shown
T2 sequence: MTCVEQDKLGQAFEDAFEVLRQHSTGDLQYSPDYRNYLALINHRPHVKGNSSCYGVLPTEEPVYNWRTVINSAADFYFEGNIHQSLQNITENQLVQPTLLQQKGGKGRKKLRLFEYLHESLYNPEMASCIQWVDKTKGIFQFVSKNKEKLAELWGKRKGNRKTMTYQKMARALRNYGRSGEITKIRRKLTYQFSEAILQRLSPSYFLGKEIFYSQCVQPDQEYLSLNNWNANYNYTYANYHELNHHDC
Summary of the method: as §1

ELF4 = ELF4 (Homo sapiens, UniProt Q99607 1-663); details: protein: recombinant; tags: N-terminal GST; dsDNA, one strand shown
ELF4, sequence (Q99607 whole entry): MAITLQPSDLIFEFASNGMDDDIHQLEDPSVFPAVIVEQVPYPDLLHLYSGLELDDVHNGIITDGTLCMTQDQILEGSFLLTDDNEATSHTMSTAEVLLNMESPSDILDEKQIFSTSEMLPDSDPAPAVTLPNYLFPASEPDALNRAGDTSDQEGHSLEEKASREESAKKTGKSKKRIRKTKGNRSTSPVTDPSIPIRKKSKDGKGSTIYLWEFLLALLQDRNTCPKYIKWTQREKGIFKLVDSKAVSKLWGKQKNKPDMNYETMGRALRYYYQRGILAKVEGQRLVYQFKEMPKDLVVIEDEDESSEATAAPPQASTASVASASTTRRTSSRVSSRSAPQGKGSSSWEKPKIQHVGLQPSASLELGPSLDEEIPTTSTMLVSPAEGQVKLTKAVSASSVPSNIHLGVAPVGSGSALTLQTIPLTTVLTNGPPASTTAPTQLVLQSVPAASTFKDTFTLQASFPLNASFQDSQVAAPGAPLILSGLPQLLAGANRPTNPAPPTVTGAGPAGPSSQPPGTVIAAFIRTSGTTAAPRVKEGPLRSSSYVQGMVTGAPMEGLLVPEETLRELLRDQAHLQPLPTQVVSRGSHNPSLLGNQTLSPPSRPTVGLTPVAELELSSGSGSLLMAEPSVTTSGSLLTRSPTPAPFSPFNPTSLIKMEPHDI
Summary of the method: as §1

ELK4 = target: T3, ELK4 (Homo sapiens, UniProt P28324-2 1-405); details: protein: recombinant; tags: N-terminal GST; dsDNA, one strand shown
T3 sequence: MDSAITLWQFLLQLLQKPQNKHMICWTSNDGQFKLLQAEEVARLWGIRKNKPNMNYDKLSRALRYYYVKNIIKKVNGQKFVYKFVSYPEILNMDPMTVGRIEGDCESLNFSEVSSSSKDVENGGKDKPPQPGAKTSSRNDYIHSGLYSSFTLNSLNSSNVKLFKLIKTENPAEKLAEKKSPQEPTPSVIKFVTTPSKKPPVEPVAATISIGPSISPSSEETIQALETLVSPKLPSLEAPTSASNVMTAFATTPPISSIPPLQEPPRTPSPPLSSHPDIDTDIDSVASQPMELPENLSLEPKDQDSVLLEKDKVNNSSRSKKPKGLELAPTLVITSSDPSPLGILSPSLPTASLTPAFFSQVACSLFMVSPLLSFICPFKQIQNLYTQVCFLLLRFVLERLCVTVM
Summary of the method: as §1

ETV2 = target: T4, ETV2 (Homo sapiens, UniProt O00321 1-342); details: protein: recombinant; tags: N-terminal GST; dsDNA, one strand shown
T4 sequence: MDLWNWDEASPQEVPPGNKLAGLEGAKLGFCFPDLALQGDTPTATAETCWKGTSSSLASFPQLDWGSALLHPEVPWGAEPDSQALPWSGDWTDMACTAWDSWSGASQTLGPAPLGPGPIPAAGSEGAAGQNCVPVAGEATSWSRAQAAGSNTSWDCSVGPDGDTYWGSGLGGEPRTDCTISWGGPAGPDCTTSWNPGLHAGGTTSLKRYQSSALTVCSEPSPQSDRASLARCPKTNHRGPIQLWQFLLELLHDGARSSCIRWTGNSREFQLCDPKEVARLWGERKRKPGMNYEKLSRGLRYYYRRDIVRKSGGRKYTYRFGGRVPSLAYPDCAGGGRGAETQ
Summary of the method: as §1

ELF3 = target: T5, ELF3 (Homo sapiens, UniProt P78545 1-371); details: protein: recombinant; tags: N-terminal GST; dsDNA, one strand shown
T5 sequence: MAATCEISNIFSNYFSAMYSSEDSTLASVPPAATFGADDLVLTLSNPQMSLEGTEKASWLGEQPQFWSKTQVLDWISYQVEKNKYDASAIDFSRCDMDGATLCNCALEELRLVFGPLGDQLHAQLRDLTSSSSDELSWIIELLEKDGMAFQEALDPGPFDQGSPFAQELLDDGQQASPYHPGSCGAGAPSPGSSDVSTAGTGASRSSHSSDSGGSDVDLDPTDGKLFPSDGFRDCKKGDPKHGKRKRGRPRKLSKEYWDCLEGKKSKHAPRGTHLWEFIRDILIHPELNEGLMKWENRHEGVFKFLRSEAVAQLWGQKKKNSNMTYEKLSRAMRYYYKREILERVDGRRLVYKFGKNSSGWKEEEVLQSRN
Summary of the method: as §1

CRX = CRX (Homo sapiens, UniProt O43186 1-299); details: protein: recombinant; tags: N-terminal GST; dsDNA, one strand shown
CRX, sequence (O43186 whole entry): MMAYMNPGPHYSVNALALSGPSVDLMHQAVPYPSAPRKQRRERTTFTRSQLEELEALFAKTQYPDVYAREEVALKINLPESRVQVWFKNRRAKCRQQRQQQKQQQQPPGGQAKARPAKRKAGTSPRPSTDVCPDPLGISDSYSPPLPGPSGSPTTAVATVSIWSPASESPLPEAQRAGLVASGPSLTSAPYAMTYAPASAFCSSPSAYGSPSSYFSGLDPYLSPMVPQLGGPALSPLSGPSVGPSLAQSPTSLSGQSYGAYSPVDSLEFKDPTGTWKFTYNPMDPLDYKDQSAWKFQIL
Summary of the method: as §1

ETV1 = ETV1 (Homo sapiens, UniProt P50549 1-477); details: protein: recombinant; tags: N-terminal GST; dsDNA, one strand shown
ETV1, sequence (P50549 whole entry): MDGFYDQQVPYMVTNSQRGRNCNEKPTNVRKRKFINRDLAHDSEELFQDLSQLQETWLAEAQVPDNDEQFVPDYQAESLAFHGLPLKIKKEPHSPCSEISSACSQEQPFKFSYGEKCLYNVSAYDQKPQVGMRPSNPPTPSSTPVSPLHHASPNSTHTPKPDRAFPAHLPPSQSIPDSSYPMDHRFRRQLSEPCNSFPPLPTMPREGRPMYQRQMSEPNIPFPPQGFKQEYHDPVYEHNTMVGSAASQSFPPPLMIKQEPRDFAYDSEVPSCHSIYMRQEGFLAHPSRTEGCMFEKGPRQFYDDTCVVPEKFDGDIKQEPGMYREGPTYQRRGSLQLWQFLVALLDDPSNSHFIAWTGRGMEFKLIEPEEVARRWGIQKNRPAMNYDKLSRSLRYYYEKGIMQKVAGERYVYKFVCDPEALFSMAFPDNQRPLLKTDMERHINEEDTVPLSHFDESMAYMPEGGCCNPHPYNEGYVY
Summary of the method: as §1

ERF = target: T6, ERF (Homo sapiens, UniProt P50548 1-548); details: protein: recombinant; tags: N-terminal GST; dsDNA, one strand shown
T6 sequence: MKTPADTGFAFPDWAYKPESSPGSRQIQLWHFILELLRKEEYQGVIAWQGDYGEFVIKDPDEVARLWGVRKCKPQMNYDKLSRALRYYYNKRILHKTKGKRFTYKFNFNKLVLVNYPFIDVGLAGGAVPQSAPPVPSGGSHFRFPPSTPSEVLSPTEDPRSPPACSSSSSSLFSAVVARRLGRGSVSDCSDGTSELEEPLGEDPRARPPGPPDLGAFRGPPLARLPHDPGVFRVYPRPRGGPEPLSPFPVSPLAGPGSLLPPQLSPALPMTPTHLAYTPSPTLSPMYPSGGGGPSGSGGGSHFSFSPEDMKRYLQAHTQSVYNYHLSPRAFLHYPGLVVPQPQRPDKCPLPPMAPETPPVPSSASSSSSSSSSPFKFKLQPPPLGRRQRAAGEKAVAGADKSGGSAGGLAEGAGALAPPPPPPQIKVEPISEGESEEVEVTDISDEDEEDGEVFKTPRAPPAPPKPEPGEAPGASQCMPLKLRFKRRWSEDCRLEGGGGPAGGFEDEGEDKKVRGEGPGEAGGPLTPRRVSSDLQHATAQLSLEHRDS
Summary of the method: as §1

ETV3L = target: T7, ETV3L (Homo sapiens, UniProt Q6ZN32 1-361); details: protein: recombinant; tags: N-terminal GST; dsDNA, one strand shown
T7 sequence: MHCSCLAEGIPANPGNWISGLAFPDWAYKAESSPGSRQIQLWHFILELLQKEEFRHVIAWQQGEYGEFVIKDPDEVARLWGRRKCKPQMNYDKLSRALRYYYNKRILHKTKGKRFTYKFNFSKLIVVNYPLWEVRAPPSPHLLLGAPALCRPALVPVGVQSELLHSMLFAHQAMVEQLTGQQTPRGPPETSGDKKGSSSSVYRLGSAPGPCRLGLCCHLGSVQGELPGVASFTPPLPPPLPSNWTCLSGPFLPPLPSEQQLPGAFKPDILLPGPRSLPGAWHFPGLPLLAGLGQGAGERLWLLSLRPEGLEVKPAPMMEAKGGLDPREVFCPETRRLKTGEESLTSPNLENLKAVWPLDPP
Summary of the method: as §1

ETS2 = target: T8, ETS2 (Homo sapiens, UniProt P15036 1-469); details: protein: recombinant; tags: N-terminal GST; dsDNA, one strand shown
T8 sequence: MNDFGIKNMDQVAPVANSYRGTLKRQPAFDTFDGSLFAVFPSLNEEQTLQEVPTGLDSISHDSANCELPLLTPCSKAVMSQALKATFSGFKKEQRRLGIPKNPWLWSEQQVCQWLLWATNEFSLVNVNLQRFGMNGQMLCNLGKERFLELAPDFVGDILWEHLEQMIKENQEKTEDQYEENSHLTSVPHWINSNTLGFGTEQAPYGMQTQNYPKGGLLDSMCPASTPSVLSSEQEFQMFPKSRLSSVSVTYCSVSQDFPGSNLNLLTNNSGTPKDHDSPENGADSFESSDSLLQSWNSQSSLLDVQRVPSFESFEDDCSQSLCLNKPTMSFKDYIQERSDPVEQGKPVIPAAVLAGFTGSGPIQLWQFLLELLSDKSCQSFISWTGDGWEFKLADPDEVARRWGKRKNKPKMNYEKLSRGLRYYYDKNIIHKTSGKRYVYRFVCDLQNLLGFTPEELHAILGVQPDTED
Summary of the method: as §1

SPDEF = target: T9, SPDEF (Homo sapiens, UniProt O95238 1-335); details: protein: recombinant; tags: N-terminal GST; dsDNA, one strand shown
T9 sequence: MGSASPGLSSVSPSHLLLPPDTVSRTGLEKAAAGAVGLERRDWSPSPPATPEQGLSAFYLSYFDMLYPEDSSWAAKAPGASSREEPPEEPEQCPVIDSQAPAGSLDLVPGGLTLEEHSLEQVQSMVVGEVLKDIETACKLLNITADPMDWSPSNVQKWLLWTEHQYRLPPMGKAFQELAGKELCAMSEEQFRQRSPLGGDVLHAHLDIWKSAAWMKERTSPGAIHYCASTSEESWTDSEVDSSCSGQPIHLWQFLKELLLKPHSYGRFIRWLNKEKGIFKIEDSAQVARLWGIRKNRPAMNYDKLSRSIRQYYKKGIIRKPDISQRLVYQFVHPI
Summary of the method: as §1

ETV7 = target: T10, ETV7 (Homo sapiens, UniProt Q9Y603 1-341); details: protein: recombinant; tags: N-terminal GST; dsDNA, one strand shown
T10 sequence: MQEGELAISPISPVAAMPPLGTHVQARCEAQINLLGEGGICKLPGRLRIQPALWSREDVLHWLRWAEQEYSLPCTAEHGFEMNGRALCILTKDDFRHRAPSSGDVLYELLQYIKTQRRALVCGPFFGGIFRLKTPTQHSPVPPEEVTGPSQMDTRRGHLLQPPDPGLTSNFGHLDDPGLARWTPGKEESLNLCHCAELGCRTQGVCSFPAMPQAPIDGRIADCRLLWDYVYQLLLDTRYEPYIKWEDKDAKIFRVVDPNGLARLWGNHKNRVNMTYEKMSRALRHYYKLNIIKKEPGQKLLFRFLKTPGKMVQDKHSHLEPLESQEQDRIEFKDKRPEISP
Summary of the method: as §1

ELF5 = target: T11, ELF5 (Homo sapiens, UniProt Q9UKW6-2 1-255); details: protein: recombinant; tags: N-terminal GST; dsDNA, one strand shown
T11 sequence: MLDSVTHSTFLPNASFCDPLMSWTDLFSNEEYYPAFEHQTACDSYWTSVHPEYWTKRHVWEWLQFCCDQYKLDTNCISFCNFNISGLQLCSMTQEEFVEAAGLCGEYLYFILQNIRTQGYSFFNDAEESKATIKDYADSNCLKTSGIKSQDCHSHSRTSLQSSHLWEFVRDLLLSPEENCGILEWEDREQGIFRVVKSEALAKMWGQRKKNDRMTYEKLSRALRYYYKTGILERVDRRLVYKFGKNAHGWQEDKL
Summary of the method: as §1

ETV3 = target: T12, ETV3 (Homo sapiens, UniProt P41162-2 1-143); details: protein: recombinant; tags: N-terminal GST; dsDNA, one strand shown
T12 sequence: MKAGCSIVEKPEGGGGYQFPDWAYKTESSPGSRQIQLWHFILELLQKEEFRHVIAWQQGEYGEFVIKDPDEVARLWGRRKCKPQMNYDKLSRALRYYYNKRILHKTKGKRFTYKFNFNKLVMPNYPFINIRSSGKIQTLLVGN
Summary of the method: as §1

ETV6 = ETV6 (Homo sapiens, UniProt P41212 1-452); details: protein: recombinant; tags: N-terminal GST; dsDNA, one strand shown
ETV6, sequence (P41212 whole entry): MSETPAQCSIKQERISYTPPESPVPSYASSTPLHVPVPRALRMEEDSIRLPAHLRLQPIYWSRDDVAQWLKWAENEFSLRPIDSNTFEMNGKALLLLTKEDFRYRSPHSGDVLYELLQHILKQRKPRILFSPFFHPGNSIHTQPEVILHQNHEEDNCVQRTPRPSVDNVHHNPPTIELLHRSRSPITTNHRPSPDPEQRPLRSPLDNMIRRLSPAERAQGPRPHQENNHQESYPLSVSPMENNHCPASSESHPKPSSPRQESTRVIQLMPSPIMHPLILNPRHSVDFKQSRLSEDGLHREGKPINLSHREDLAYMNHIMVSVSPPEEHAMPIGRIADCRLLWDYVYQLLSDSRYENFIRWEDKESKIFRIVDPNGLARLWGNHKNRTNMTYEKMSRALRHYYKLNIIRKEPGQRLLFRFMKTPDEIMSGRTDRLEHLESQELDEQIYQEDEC
Summary of the method: as §1

ATTGGG
binding signal (FEV): 1.13 fold enrichment (6-mer frequency, TF over GST control)
binding signal (ETV5): 1.26 fold enrichment (6-mer frequency, TF over GST control)
binding signal (HSF1): 1.06 fold enrichment (6-mer frequency, TF over GST control)
binding signal (SPIC): 1.26 fold enrichment (6-mer frequency, TF over GST control)
binding signal (ELF4): 1.19 fold enrichment (6-mer frequency, TF over GST control)
binding signal (ELK4): 1.18 fold enrichment (6-mer frequency, TF over GST control)
binding signal (ETV2): 1.13 fold enrichment (6-mer frequency, TF over GST control)
binding signal (ELF3): 1.22 fold enrichment (6-mer frequency, TF over GST control)
binding signal (CRX): 1.22 fold enrichment (6-mer frequency, TF over GST control)
binding signal (ETV1): 1.2 fold enrichment (6-mer frequency, TF over GST control)
binding signal (ERF): 1.31 fold enrichment (6-mer frequency, TF over GST control)
binding signal (ETV3L): 1.15 fold enrichment (6-mer frequency, TF over GST control)
binding signal (ETS2): 1.12 fold enrichment (6-mer frequency, TF over GST control)
binding signal (SPDEF): 1.19 fold enrichment (6-mer frequency, TF over GST control)
binding signal (ETV7): 1.11 fold enrichment (6-mer frequency, TF over GST control)
binding signal (ELF5): 1.11 fold enrichment (6-mer frequency, TF over GST control)
binding signal (ETV3): 1.15 fold enrichment (6-mer frequency, TF over GST control)
binding signal (ETV6): 1.16 fold enrichment (6-mer frequency, TF over GST control)
